Source: the antibiotic and cytotoxicity screens of Wong et al. (2023)
Out of some 39,000 compounds screened, about 3,300 (8.5%) were called active. The sample holds actives, similar compounds and a random draw of the others, so the mix is not that of the screen.

System: HepG2
Assay: cytotoxicity call (relative viability < 0.9)
Settings: 10 µM

Row | Structure (SMILES) | cytotoxicity call
1 | COc1ccccc1-c1ccc2c(c1)O[C@@H](CN(C)C(=O)c1ccncc1)[C@@H](C)CN([C@@H](C)CO)S2(=O)=O | inactive
2 | C[C@@H]1CN([C@H](C)CO)S(=O)(=O)c2ccc(C#Cc3cccnc3)cc2O[C@@H]1CN(C)C(=O)CN(C)C | inactive
3 | C[C@H](CO)N1C[C@H](C)[C@@H](CN(C)Cc2ccc(-c3ccccc3)cc2)Oc2ccc(NC(=O)c3ccncc3)cc2C1=O | inactive
4 | C[C@@H]1CN([C@H](C)CO)C(=O)c2cccc(NC(=O)C3CC3)c2O[C@@H]1CN(C)C(=O)Nc1ccc2c(c1)OCO2 | inactive
5 | Cc1noc(C)c1NC(=O)N(C)C[C@@H]1Oc2ccc(NC(=O)CCN3CCOCC3)cc2C(=O)N([C@H](C)CO)C[C@H]1C | inactive
6 | C[C@@H]1CN([C@H](C)CO)S(=O)(=O)c2ccc(C#Cc3ccccc3)cc2O[C@@H]1CN(C)C(=O)Cc1ccccn1 | inactive
7 | COCC(=O)Nc1ccc2c(c1)C(=O)N(C)C[C@H](OC)[C@@H](C)CN(C(=O)Cc1ccccn1)[C@@H](C)CO2 | inactive
8 | COc1cccc(C#Cc2ccc([C@@H]3[C@@H](CO)N4C(=O)CN(S(=O)(=O)c5ccccc5C)C[C@H]34)cc2)c1 | inactive
9 | Cn1c(=O)c2c(ncn2CC(=O)N2CCN(c3ccccc3F)CC2)n(C)c1=O | inactive
10 | CCn1cc(-c2ccnc3[nH]c(-c4cccc(CN(C)C)c4)cc23)c(-c2ccc(NC(=O)N(C)C)cc2)n1 | active
11 | C[C@@H]1CCCCO[C@H](CN(C)C(=O)Nc2cccc3ccccc23)[C@H](C)CN([C@H](C)CO)C(=O)c2cc(NS(=O)(=O)c3cccs3)ccc2O1 | active
12 | C[C@@H]1CCCCO[C@H](CN(C)C(=O)C2CCCCC2)[C@@H](C)CN([C@H](C)CO)C(=O)c2cc(NC(=O)Nc3ccc(C(F)(F)F)cc3)ccc2O1 | inactive
13 | C[C@H]1CN([C@@H](C)CO)S(=O)(=O)c2ccc(C#CC(C)(C)O)cc2O[C@H]1CN(C)Cc1ccccc1 | inactive
14 | CCC(=O)N1CCC[C@@H]1C(=O)O | inactive
15 | COc1ccc(CN(C)C[C@H]2Oc3ccc(NS(=O)(=O)c4c(C)noc4C)cc3CC(=O)N([C@H](C)CO)C[C@@H]2C)cc1 | inactive
16 | CC1(C)S[C@H]2[C@@H](NC(=O)[C@@H](NC(=O)N3CCN(S(C)(=O)=O)C3=O)c3ccccc3)C(=O)N2[C@@H]1C(=O)O | inactive
17 | C[C@@H]1CN([C@@H](C)CO)C(=O)c2cc(NC(=O)CCC(F)(F)F)ccc2O[C@@H](C)CCCCO[C@H]1CN(C)C(=O)Nc1cccc2ccccc12 | inactive
18 | OCc1cc(O)c2c(O)c3c(O)cccc3c(O[C@@H]3O[C@H](CO)[C@H](O)[C@@H](O)[C@H]3O)c2c1 | inactive
19 | C[C@@H]1CN([C@H](C)CO)C(=O)c2cccc(NS(=O)(=O)c3cccs3)c2O[C@@H]1CN(C)S(=O)(=O)c1ccccc1 | inactive
20 | COC(=O)COc1nsnc1N1CCOCC1 | inactive

Row | Structure (SMILES) | cytotoxicity call
21 | Cc1noc(C)c1NC(=O)Nc1ccc2c(c1)CC(=O)N([C@H](C)CO)C[C@@H](C)[C@H](CN(C)S(C)(=O)=O)O2 | inactive
22 | C[C@H]1CN([C@@H](C)CO)C(=O)c2cccc(NS(=O)(=O)c3ccc(F)cc3)c2O[C@@H]1CN(C)Cc1ccc(Cl)c(Cl)c1 | inactive
23 | C[C@@H]1CN([C@H](C)CO)C(=O)c2cc(NC(=O)Nc3ccc(C(F)(F)F)cc3)ccc2O[C@@H](C)CCCCO[C@@H]1CN(C)Cc1ccc(C(F)(F)F)cc1 | inactive
24 | C[C@@H]1CN([C@@H](C)CO)C(=O)c2cccc(NC(=O)Nc3cccc4ccccc34)c2O[C@H]1CN(C)S(=O)(=O)c1ccc2ncsc2c1 | inactive
25 | Cc1n[nH]c(=O)[nH]c1=O | inactive
26 | COc1ccc2c3c(n(c2c1)C)[C@H](CO)N(CC1CCCC1)C[C@]13CCN(CC1)C(=O)Nc1ccccc1 | inactive
27 | c1cnc2c(SCc3nc4ccccc4s3)cccc2c1 | active
28 | Cc1ccc(S(=O)(=O)N2C[C@H](O)COC[C@@H]3O[C@H](CC(=O)N[C@H]4CCN(Cc5ccccc5)C4)CC[C@H]32)cc1 | inactive
29 | COc1ccccc1C#Cc1cnc2c(c1)C(=O)N([C@H](C)CO)C[C@H](C)[C@H](CN(C)S(=O)(=O)c1cn(C)cn1)O2 | inactive
30 | CC(=O)NCCCS(=O)(=O)O | inactive
31 | COc1ccc(CN(C)C[C@@H]2Oc3c(NC(=O)Nc4ccc(C(F)(F)F)cc4)cccc3C(=O)N([C@@H](C)CO)C[C@H]2C)cc1 | active
32 | C[C@@H]1CN([C@H](C)CO)C(=O)Cc2cc(NS(=O)(=O)c3ccc(Cl)cc3)ccc2O[C@@H]1CN(C)Cc1ccc(Oc2ccccc2)cc1 | active
33 | COCC(=O)N1C[C@@H](C)[C@H](OC)CN(C)C(=O)c2cc(NC(=O)c3ccc(F)cc3)ccc2OC[C@@H]1C | inactive
34 | Cc1ccc(S(=O)(=O)N(C)C[C@@H]2Oc3c(NS(=O)(=O)c4ccccc4)cccc3C(=O)N([C@H](C)CO)C[C@@H]2C)cc1 | inactive
35 | C[C@H]1CN([C@@H](C)CO)C(=O)Cc2cc(NC(=O)Cc3ccccc3)ccc2O[C@@H]1CN(C)Cc1ccc(Oc2ccccc2)cc1 | inactive
36 | CCCC#Cc1cnc2c(c1)C(=O)N([C@H](C)CO)C[C@H](C)[C@H](CN(C)S(=O)(=O)c1cccc(OC)c1)O2 | inactive
37 | N=C(N)NCCS | inactive
38 | N[C@@H](Cc1ccc(Cl)cc1)C(=O)O | inactive
39 | COCC#Cc1ccc2c(c1)O[C@@H](CN(C)C(=O)c1ccccc1F)[C@@H](C)CN([C@@H](C)CO)S2(=O)=O | inactive
40 | C[C@@H](NC(=O)c1ccccc1)C(=O)NN | inactive
